D3 antag = antagonists of human D3 dopamine receptor; D3R cells, DiscoveRx beta-arrestin luminescence, antagonist mode; hits give low values; max response, negative = inhibition, %; 360,000 compounds, 2.5% hits; AID 652054; P35462; in the data active = max response below about -50%; inconclusive = no clear call, values can overlap the other calls
Target sequence (P35462 whole entry, looked up): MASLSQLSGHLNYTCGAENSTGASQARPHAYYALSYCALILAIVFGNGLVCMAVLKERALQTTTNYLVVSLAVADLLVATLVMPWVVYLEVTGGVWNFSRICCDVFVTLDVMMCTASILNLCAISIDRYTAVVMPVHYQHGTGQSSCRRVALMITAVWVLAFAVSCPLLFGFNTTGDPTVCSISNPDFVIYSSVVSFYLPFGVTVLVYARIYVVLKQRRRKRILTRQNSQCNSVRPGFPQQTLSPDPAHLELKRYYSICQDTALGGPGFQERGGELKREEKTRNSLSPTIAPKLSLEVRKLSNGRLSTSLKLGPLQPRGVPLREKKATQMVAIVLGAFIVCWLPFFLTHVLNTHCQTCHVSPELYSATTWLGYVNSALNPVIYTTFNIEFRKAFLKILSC
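Cells expressing the human receptor were seeded at 1500 cells/well, incubated overnight at 37 degrees C in 5% CO2, then exposed to library compounds with dopamine controls for 90 minutes at 37 degrees C before luminescent detection.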
D3 ag = agonists of human D3 dopamine receptor; P35462; D3R DiscoveRx beta-arrestin cells, luminescence, 90 min; max activation, %; 410,000 compounds, 0.58% hits; in the data active = max activation above about 30%
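Agonist mode: compounds and dopamine controls were applied to plated cells for 90 min at 37 degrees C after an overnight attachment at 1500 cells/well. Luminescent read-out followed 30 - 60 minutes at room temperature with DiscoveRx detection reagent.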
IL1B secr inh = blocks inflammasome-driven IL-1 beta release; activity change, % at 57.5 µM; 360,000 compounds, 4.7% hits; THP-1 LPS/ATP IL-1B secretion, AlphaLISA, 16 h; hits give low values; in the data active = activity change below about -50%; inconclusive = mostly about -30% to -49%
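THP-1 cells pretreated 1 hr with compounds (up to 57.5 uM final), then stimulated with LPS (250 ng/mL final) plus ATP (1.25 mM final); secreted IL-1B measured by AlphaLISA after 16 hr, decreased signal indicating inhibition.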
TDP1 cell noCPT = qHTS for Inhibitors of human tyrosyl-DNA phosphodiesterase 1 (TDP1): qHTS in cells in absence of CPT. 420,000 compounds, 15% hits. Potency, µM (highest dose often 46.2 µM), most hits filed as inhibitors. DT40 Tdp1-/- hTDP1 cells, no CPT, ATP luminescence, 48 h; also: nearly all actives have a fitted effect of over 55% in size
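Luminescent ATP content (CellTiter-Glo) served as the growth readout. Knockout chicken DT40 cells expressing human TDP1 were exposed to compounds without camptothecin for a minimum 48 hr at 37 °C.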
DT40 TDP1 CPT = growth inhibition of DT40 Tdp1-/-;hTDP1 cells with camptothecin (screen for TDP1 inhibitors) | Potency, µM (highest dose often 46.2 µM), hits mostly inhibitors | 420,000 compounds, 12% hits | chicken DT40 Tdp1-/-;hTDP1 cells + 20 nM CPT, ATP luminescence, 48 h | AID 686979; also: nearly all actives have a fitted effect of over 55% in size
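Chicken DT40 Tdp1-/- cells stably complemented with human TDP1 were seeded at 400 cells/well in medium containing 20 nM camptothecin, exposed to pin-transferred compounds, and grown at 37 °C for at least 48 hr. Viability was read as ATP luminescence.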
ClpP mod = qHTS Assay for Activators of ClpP; ATP-dependent Clp protease proteolytic subunit (Bacillus subtilis (strain 168)), P80244; purified B. subtilis ClpP, FRET peptide cleavage, 20 min; Potency, µM (top dose mostly 57.5 µM); 340,000 compounds, 1.9% hits; AID 651965, 2013; active = well fitted falling curve with a large enough effect; inconclusive = small, poorly fitted or top-dose-only effect; inactive = no such curve, though single readings can be large or run the other way; also: the source files actives as falling curves though it sought activators and does not explain the sign; nearly all actives have a fitted effect of over 65% in size
Target sequence (P80244 whole entry, looked up): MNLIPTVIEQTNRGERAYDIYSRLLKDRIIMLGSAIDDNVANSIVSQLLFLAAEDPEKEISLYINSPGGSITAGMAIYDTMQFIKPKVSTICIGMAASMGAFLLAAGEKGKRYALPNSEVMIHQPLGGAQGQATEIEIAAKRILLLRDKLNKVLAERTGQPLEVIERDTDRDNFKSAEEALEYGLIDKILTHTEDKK
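Purified B. subtilis ClpP, 10 microg/mL final in Tris/HCl pH8 with KCl, BSA, glycerol and Tween-20, cleaved an Abz/nitrotyrosine-quenched decapeptide. Fluorescence (ex 320, em 430) was read at 0 and 20 min at room temperature. Delta was normalized to 5.8 microM ADEP and DMSO/no-enzyme controls.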
Large screens that a line does not name were inactive. Rows were chosen to be rich in hits. Some 21% of all compounds tested hit in one or more screens of this group. Unless noted, calls follow the shape of the dose curve; as a rule, active = well fitted inhibition curve with a large enough effect; inconclusive = small, poorly fitted or top-dose-only effect; inactive = flat fitted curve, though single readings scatter.

CCCCc1nn2c(=O)cc(COC(=O)c3cccc(OC)c3)nc2s1	DT40 TDP1 CPT inconclusive (no result: D3 antag, IL1B secr inh)
COc1ccc(CC(=O)NCCc2csc(-c3cccc(F)c3)n2)cc1OC	TDP1 cell noCPT inconclusive (no result: D3 antag, IL1B secr inh)
O=C(Cn1nc2c(cc1=O)CCCC2)NCc1ccccc1	TDP1 cell noCPT inconclusive, DT40 TDP1 CPT inconclusive (no result: D3 antag, IL1B secr inh)
COc1cc(-c2cnc3c(NC=O)cc(-c4ccc(N5CCN(C)CC5)cc4)cn23)cc(OC)c1OC	TDP1 cell noCPT 3.66µM, DT40 TDP1 CPT 3.26µM
CCCCC(O)(CCCC)C(=O)NN(C(=O)OCC)c1ccccc1	TDP1 cell noCPT inconclusive, DT40 TDP1 CPT inconclusive
CC(=O)N1CCN(C(=O)COC(=O)c2oc3ccccc3c2C)CC1	none
COc1cccc(NC(=O)CSc2nc3c(oc4ccccc43)c(=O)[nH]2)c1	TDP1 cell noCPT 23µM
COC(=O)C1(Cc2ccc(O)c(CC3OC3(C)C)c2)OC(=O)C(O)=C1c1ccc(O)cc1 (configuration not stated)	none
CC(C)OCCCNC(=O)CCN1C(=O)COc2ccccc21	none
CCOC(=O)C1(Cc2cccc(Cl)c2)CCCN(C(=O)c2ccoc2C)C1 (configuration not stated)	IL1B secr inh -101.1, TDP1 cell noCPT 18.4µM, DT40 TDP1 CPT 20.6µM
Oc1cccc(/C=N/NC(=S)NCCN2CCOCC2)c1O	TDP1 cell noCPT 5.8µM, DT40 TDP1 CPT 7.3µM
CCN(CC)C(=O)Cn1c(=O)cc(C)c2c(C)nn(-c3ccc(C)cc3)c21	none (no result: D3 antag, IL1B secr inh)
CCc1ccc(NC(=O)c2ccc3c(c2)c(C)c(C)n3Cc2ccccc2)cc1	TDP1 cell noCPT 5.2µM, DT40 TDP1 CPT 5.8µM, ClpP mod 22µM (no result: D3 antag, IL1B secr inh)
Oc1cccc(-c2nc3c4c(ncn3n2)-c2ccccc2CC42CCCC2)c1	D3 ag 83, IL1B secr inh inconclusive, TDP1 cell noCPT 18µM, DT40 TDP1 CPT 18µM
COc1cc(Nc2cccc(-c3ccccc3)n2)cc(OC)c1OC	TDP1 cell noCPT inconclusive, DT40 TDP1 CPT 18µM
Cc1ccc(NC(=O)CN(C)C(=O)C(C)OC(=O)c2ccccc2NCCO)cc1 (configuration not stated)	ClpP mod 25µM
CC(COc1ccccc1)N1CCC(CO)(Cc2ccccc2)CC1 (configuration not stated)	D3 antag -89, IL1B secr inh inconclusive
CCC(=O)N(Cc1ccco1)c1nc(-c2ccc(OC)cc2)cs1	none
O=C(NCCCN1CCCC1=O)c1ccc(Cl)c(S(=O)(=O)N2CCCCC2)c1	none
NS(=O)(=O)c1ccc(N=Nc2nc3[nH]cnc(=S)c3[nH]2)cc1	TDP1 cell noCPT 6.3µM, DT40 TDP1 CPT 5µM (no result: D3 antag, D3 ag, IL1B secr inh)
CCCCN(C(=O)c1ccc([N+](=O)[O-])o1)c1c(N)n(CCCC)c(=O)[nH]c1=O	DT40 TDP1 CPT inconclusive
CC(=O)N1CCN(c2nnc(-c3ccccc3)c3ccccc23)CC1	none
COc1ccc(/C=N/OCC(=O)N2CC3(C)CC2CC(C)(C)C3)cc1 (configuration not stated)	IL1B secr inh inconclusive
CCOC(=O)NC(NCCc1ccccc1)(C(F)(F)F)C(F)(F)F	D3 ag 31
CCOC(=O)C1=C[C@@H](C(C)C)N(S(=O)(=O)c2ccc(C)cc2)[C@H]1c1ccc(C(C)C)cc1	TDP1 cell noCPT 18µM, DT40 TDP1 CPT inconclusive
CCC(C)NCCOc1cc(C)cc(C)c1C (configuration not stated)	D3 antag -69 (no result: ClpP mod)
COC(=O)c1ccc(-c2csc(NC(=O)c3c(C)noc3C)n2)cc1	TDP1 cell noCPT 21µM, DT40 TDP1 CPT 16µM (no result: ClpP mod)
O=C(Nc1ccc(F)c(Cl)c1)C1CCCN(c2ncnc3onc(-c4ccc(F)cc4)c23)C1 (configuration not stated)	TDP1 cell noCPT 15µM (no result: D3 antag, IL1B secr inh)
Cc1ccccc1Cn1nc(C)c(NC(=O)c2noc3c2CCc2ccccc2-3)c1C	TDP1 cell noCPT 13µM, DT40 TDP1 CPT 21µM
O=C(NCCN1CCOCC1)c1cc(-c2ccc(F)cc2)nc2ccccc12	TDP1 cell noCPT inconclusive, ClpP mod 25µM
COc1ccc(-c2cc(C(=O)N3CCCCC3C)no2)cc1OC (configuration not stated)	none (no result: D3 antag, IL1B secr inh)
CN(N=O)c1ccc(/C=C/c2ccccc2)cc1	DT40 TDP1 CPT inconclusive (no result: D3 antag, D3 ag, IL1B secr inh)
CCc1nc(C#N)c(N2CCCCC2)o1	none
CCCN1C(=O)SC(CC(=O)Nc2ccc(Br)cc2)C1=O (configuration not stated)	TDP1 cell noCPT 13µM, DT40 TDP1 CPT inconclusive
Cc1ccc(C)c(NC(=O)c2sc(Cl)nc2-c2ccccc2)c1	TDP1 cell noCPT inconclusive, DT40 TDP1 CPT inconclusive
COc1cccc(/C=N/Nc2nc(-c3cccnc3)nc3ccccc23)c1	TDP1 cell noCPT 16µM, DT40 TDP1 CPT 16µM, ClpP mod inconclusive
C=CCN(c1nc(C)c(Br)c(OC)n1)S(=O)(=O)c1ccc(C)cc1	none
O=C(CSc1nc2ccccc2c(=O)[nH]1)N1CCCCC1	none
CCN(CC)C(=O)COC(=O)c1ccc(C)c(NC(=O)c2ccco2)c1	none
COc1ccccc1NC(=O)CCC(=O)c1ccc(-c2ccccc2)cc1	TDP1 cell noCPT 23µM, DT40 TDP1 CPT inconclusive
CCOc1ccc(CCNC(=O)CS(=O)Cc2nc(-c3ccc(C)cc3)oc2C)cc1 (configuration not stated)	IL1B secr inh inconclusive, TDP1 cell noCPT inconclusive, DT40 TDP1 CPT inconclusive
CC1CCC(NC(=O)CC(C)(C)Cc2nc3ccccc3c(=O)[nH]2)CC1 (configuration not stated)	IL1B secr inh -56, TDP1 cell noCPT 23µM, DT40 TDP1 CPT 16µM
CN(C)C1(CNC(=O)C2CCN(S(=O)(=O)c3cc(Cl)ccc3Cl)CC2)CCCCC1	TDP1 cell noCPT inconclusive, DT40 TDP1 CPT inconclusive
